# Compound activity from PubChem BioAssay.
# In the library only some 1.9% were active in any assay of this set; here they are far more common.
# PABP polyA inh: blocks human PABP binding to poly(A) RNA. P11940. fluorescence polarization. inhibition, % at 35 µM. 290,000 compounds, 1% hits. AID 2014;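 further: calls also rest on retests at 20 µM and on dose response follow-up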
# GRK2 aptamer HTS: human GRK2 inhibition via aptamer displacement | AID 488847 | 330,000 compounds, 0.59% hits | P25098 | bead flow cytometry, FAM-aptamer displacement from GRK2 | inhibition of aptamer binding, % at 10 µM;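 active means inhibition of aptamer binding above 40%, roughly 3 SD of noise, on plates passing a quality check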;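 further: median bead fluorescence of bound FAM aptamer so fluorescent compounds give negative values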
# PERK inh: blocks human PERK kinase; Q9NZJ5; CHO PERK-DD fusion, SEAP luminescence translation reporter; inhibition, % at 5.6 µM; 220,000 compounds, 0.17% hits;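 active means inhibition above the mean inhibition of all tested compounds plus 3 SD, set separately per screening campaign, cut at about 2.9% in these data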;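 further: PERK kinase domain activated by AP20187 dimerizer at 100 nM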
# MLLE-PAM2 inh: inhibitors of microRNA-mediated deadenylation, human PABP1 MLLE binding | GST-MLLE / FITC-PAM2 fluorescence polarization | inhibition, % at 20 µM | P11940 | AID 588489 | 360,000 compounds, 0.36% hits; in the data active means inhibition above about 35%, passing the limit was not always enough
# eIF4H FP inh: inhibitors of RNA binding by human eIF4H | Q15056 | eIF4H fluorescence polarization binding assay | inhibition, % at 35 µM | 290,000 compounds, 0.94% hits | AID 2012;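 further: calls also rest on retests at 20 µM and on dose response follow-up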
# GRK2 CP1: confirmation of human GRK2 inhibitors displacing RNA aptamer; shares compounds with GRK2 aptamer HTS; bead-bound GRK2, FAM-aptamer displacement, flow cytometry; aptamer displacement, % at 10 µM; 2,000 compounds, 4% hits;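 active means aptamer displacement above 40%, near three times the noise of non-fluorescent compounds, on plates passing quality checks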;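 further: negative values mostly reflect intrinsic compound fluorescence rather than true enhancement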
# Aptamer quench 1: fluorescent aptamer quenching in GRK2 counter-screen dose response. fluorescence change (kMESF span), kMESF (test concentration not listed). 110 tested, under 10 active. Fluorescent RNA aptamer beads, flow cytometry; hits give high values. shares compounds with GRK2 aptamer HTS;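 active means compounds whose bead fluorescence drops by more than 37 kMESF across the dose range, marking them as dye quenchers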
# FAM quench CP1: counter-screen for GRK2 aptamer inhibitors: fluorescent aptamer quenchers; shares compounds with GRK2 aptamer HTS; Carboxyfluorescein RNA aptamer on beads, flow cytometry quenching; hits give low values; fluorescence response (% of DMSO), % at 10 µM; 2,000 tested, under 10 active; AID 504580;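 active means compounds that quench the bead-bound fluorescent RNA probe, cutting fluorescence to under half of the solvent control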;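 further: counterscreen run without GRK2 so only probe quenching by compound is measured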
# GRK2 CP2: confirmation of human GRK2 inhibitors binding RNA aptamer site; AID 504782; shares compounds with GRK2 aptamer HTS; inhibition of aptamer binding, % at 10 µM; 360 tested, under 10 active; bead-bound GRK2, FAM-aptamer displacement, flow cytometry;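 active means inhibition of aptamer binding above 40%, about triple the noise seen with nonglowing compounds, on plates passing quality control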;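 further: negative values mostly come from compounds that fluoresce themselves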
# FAM quench SP: quenches fluorescent RNA aptamer, GRK2 hit artifact; shares compounds with GRK2 aptamer HTS; carboxyfluorescein RNA aptamer beads, flow cytometry quenching; hits give low values; fluorescence response vs DMSO, % at 10 µM; 360 tested, under 10 active;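 active means response vs DMSO under 50%, meaning signal dropped by over half, treated as fluorescence quencher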;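 further: labelled aptamer on streptavidin beads without GRK2 as a quench counter-screen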
# FAM quench DR: aptamer fluorescence quenching in GRK2 powder counter-screen. shares compounds with GRK2 aptamer HTS. Bead-bound FAM RNA aptamer fluorescence quenching, flow cytometry; hits give low values. fluorescence ratio to DMSO, % at 11.1 µM. 35 tested, under 10 active;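 active means compounds that dim the fluorescent label, raw bead signal shifting by over 33 units between lowest and highest dose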
# A number is an active result; i = inactive; ? = inconclusive; nt = no result given. Unless noted, how the calls were made is not given here.
SMILES,PABP polyA inh,GRK2 aptamer HTS,PERK inh,MLLE-PAM2 inh,eIF4H FP inh,GRK2 CP1,FAM quench CP1,others
CS(=O)(=O)c1ccc(NCCc2ccccn2)c([N+](=O)[O-])c1,i,60,nt,i,i,i,i,
COc1ccc(CCNc2nc(-c3ccc(NC(C)=O)cc3)cs2)cc1OC,i,i,i,i,i,nt,nt,
Cc1ccccc1CNC1CCCCC1,i,i,i,i,i,nt,nt,
O=C(c1ccc(Cl)cc1[N+](=O)[O-])N1CCN(c2ccccn2)CC1,i,82,i,i,i,i,i,
CC(C)Cc1nnc(NC(=O)C2CCCN(C(=O)c3ccc(Cl)cc3)C2)s1 (stereo not drawn),nt,nt,nt,i,nt,nt,nt,
COc1ccc(-c2cccc(C3CC=CC4C3C(=O)N(Cc3ccccc3)C4c3cc(C)ccc3F)c2)cc1 (stereo not drawn),i,nt,nt,nt,i,nt,nt,
COc1ccc(Cl)cc1NC(=S)NC(=O)c1ccco1,nt,44,nt,i,nt,nt,nt,GRK2 CP2=i;FAM quench SP=i
CC(C)C(=O)Nc1cccc(COc2cccc(CN(Cc3ccccc3)C(=O)OC(C)(C)C)c2)c1,nt,nt,nt,i,nt,nt,nt,
Cc1cn([C@H]2C[C@H](O)[C@@H](CCC(=O)NC(c3ccccc3)c3ccccc3)O2)c(=O)[nH]c1=O,nt,nt,nt,i,nt,nt,nt,
CCn1c(O)c(C2=c3ccccc3=NC2=O)c2cc(Br)ccc21,i,i,i,nt,i,nt,nt,
COc1ccc(-c2nc3oc4cc(OC)ccc4c(=O)c3c(=O)n2Cc2ccco2)cc1,i,i,i,i,i,nt,nt,
O=C(OC(C(=O)NC1CCCCC1)c1ccccc1F)c1ccco1 (stereo not drawn),i,i,nt,i,i,nt,nt,
CC1CCN(CC(=O)Nc2ccc(N3CCCCCC3)cc2)CC1,i,i,i,i,i,nt,nt,
O=C(O)c1ccc(/C=N/Nc2nc3ccccc3[nH]2)cc1,i,95,i,i,i,i,i,
CCn1c(C)c(C(C)=O)c(N2CCN(c3ccc(OC)cc3)CC2)nc1=S,i,i,i,i,i,nt,nt,
COc1ccc2c(C(=O)CN3CCSCC3)c[nH]c2c1,i,i,i,i,i,nt,nt,
Cn1c(=O)[nH]c(=O)c2c1nc(Br)n2CC(O)COc1ccccc1 (stereo not drawn),i,75,i,i,i,i,i,
C=CC[C@H](CC(=O)N(CCO)Cc1ccccc1)C(=O)N[C@H](COC(=O)[C@@H](CC=C)CC(=O)OC(C)(C)C)c1ccccc1,nt,i,nt,i,nt,nt,nt,
CC1CCN(C(=O)c2[nH]cnc2C(=O)Nc2cccc(Cl)c2)CC1,nt,i,nt,i,nt,i,i,Aptamer quench 1=i
COc1cccc(OC)c1OC(=O)C1CC(=O)N(c2ccc3c(c2)OCCO3)C1 (stereo not drawn),nt,i,nt,i,nt,nt,nt,GRK2 CP2=i;FAM quench SP=i
CSc1ncnc2c1ncn2CCCNCC(c1ccccc1)c1ccccc1,nt,nt,nt,i,nt,nt,nt,
COc1ccc(OC)c(NC(=O)CSc2ccc3nnc(-c4cccnc4)n3n2)c1,i,i,i,i,i,nt,nt,
O=C(NCc1ccccc1)c1cccc(NC(=O)C2CCC2)c1,nt,nt,nt,i,nt,i,i,
CCOc1ccccc1N(C)C(=O)CCS(=O)(=O)c1ccc2c(c1)NC(=O)CO2,i,i,nt,i,i,nt,nt,GRK2 CP2=i;FAM quench SP=i
Cc1ccc(CNC(=O)CSc2ccsc2[N+](=O)[O-])cc1,i,i,i,i,i,nt,nt,
SMILES,PABP polyA inh,GRK2 aptamer HTS,PERK inh,MLLE-PAM2 inh,eIF4H FP inh,GRK2 CP1,FAM quench CP1,others
O=C1C2C(c3cccc(/C=C/c4ccccc4)c3)CC=CC2C(c2ccc3ccccc3c2)N1Cc1ccccc1 (stereo not drawn),i,i,nt,i,i,i,i,
CC(CC(=O)Nc1ccc(Br)cc1F)S(=O)(=O)c1ccc2c(c1)NC(=O)CO2 (stereo not drawn),i,i,nt,i,i,nt,nt,GRK2 CP2=i;FAM quench SP=i
COc1ccc(C(=O)Nc2ccnn2C2CCN(Cc3ccccn3)CC2)cc1,i,i,nt,i,i,nt,nt,
COc1ccc(CC(=O)Nc2ccc(-c3nc4cc(C)ccc4o3)c(O)c2)cc1OC,i,71,i,i,i,i,i,
O=c1c2ccccc2nnn1CSc1ccccc1,i,97,i,i,i,nt,nt,GRK2 CP2=i;FAM quench SP=i
COc1cccc(C(=O)Nc2cccc(-c3ccc(N4CCOCC4)nn3)c2)c1OC,nt,i,nt,i,nt,i,i,
NNc1ccc2nnc(C(F)(F)C(F)(F)C(F)(F)F)n2n1,i,80,i,i,i,i,i,
CN(C)c1ccc2nc3ccc(=[N+](C)C)cc-3sc2c1,i,57,i,i,?,i,i,
CCOc1ccc(C(=O)c2nc3c(n2O)CCCC3)cc1,i,i,i,i,i,i,i,
CCOc1ccc(-c2cccc(NC(=O)c3cccs3)c2)nn1,nt,i,nt,i,nt,nt,nt,
O=c1c2ccccc2sc2nc(C3CCCCC3)n(Cc3ccco3)c(=O)c12,i,nt,i,i,i,nt,nt,
O=[N+]([O-])c1ccc(-c2nnc(CSc3nc(-c4ccccc4)nc4ccc(F)cc34)o2)cc1,nt,nt,i,nt,nt,nt,nt,
Nc1ccc(CCNc2ncnc3c2ncn3[C@@H]2O[C@H](CO)[C@@H](O)[C@H]2O)cc1,nt,i,nt,i,nt,i,i,
Cc1ccc(C)c(C(=O)COC(=O)Cn2c(C)csc2=O)c1,i,i,nt,i,i,nt,nt,
CCOC(=O)C1=C(C)NC(=O)NC1c1ccc(OC(=O)c2ccco2)cc1 (stereo not drawn),i,i,i,i,i,nt,nt,
CN(C(=O)CN1CCN(c2cc(-c3cccc4oc5ccccc5c34)ncn2)CC1)c1ccccc1,nt,nt,nt,i,nt,nt,nt,
Cc1cccc(Cl)c1NNC(=O)Nc1c([N+](=O)[O-])c(C)nn1C,i,44,i,i,i,i,i,
CC(C)CCNC(=O)c1ccc(-n2cnc3cccnc32)cc1,i,45,nt,i,i,i,i,
CCOc1ccc(NC(=O)c2ccco2)cc1,i,i,i,i,i,nt,nt,
CCOc1cc(N2CCOCC2)c(OCC)cc1NC(=O)c1cc(S(=O)(=O)N2CCOCC2)ccc1Cl,nt,nt,nt,i,nt,i,i,
Cc1nc2ccccc2c(=O)n1NC(=O)c1cccc([N+](=O)[O-])c1,i,98,i,i,i,i,i,
Cn1ccc2cc3c(cc21)CCN3C(=O)Nc1cccnc1,nt,57.0,nt,i,nt,i,i,
